Test results as given in publication PMC7862700, “An all-to-all approach to the identification of sequence-specific readers for epigenetic DNA modifications on cytosine”.

Legend:
Test in all cases: DAPPL (digital affinity profiling via proximity ligation, sequencing); 10 mM Tris-HCl pH 7.5, 50 mM NaCl, 1 mM DTT, 4% glycerol, room temperature, 30 min; GST-TFs on glutathione beads, 16-mer random dsDNA library, 0.1% formaldehyde crosslink after washing; high values mean tight binding
[1] = molecular target: T1, FLI1 (Homo sapiens, UniProt Q01543 1-452); details: protein: recombinant; tags: N-terminal GST; dsDNA, one strand shown
T1 sequence: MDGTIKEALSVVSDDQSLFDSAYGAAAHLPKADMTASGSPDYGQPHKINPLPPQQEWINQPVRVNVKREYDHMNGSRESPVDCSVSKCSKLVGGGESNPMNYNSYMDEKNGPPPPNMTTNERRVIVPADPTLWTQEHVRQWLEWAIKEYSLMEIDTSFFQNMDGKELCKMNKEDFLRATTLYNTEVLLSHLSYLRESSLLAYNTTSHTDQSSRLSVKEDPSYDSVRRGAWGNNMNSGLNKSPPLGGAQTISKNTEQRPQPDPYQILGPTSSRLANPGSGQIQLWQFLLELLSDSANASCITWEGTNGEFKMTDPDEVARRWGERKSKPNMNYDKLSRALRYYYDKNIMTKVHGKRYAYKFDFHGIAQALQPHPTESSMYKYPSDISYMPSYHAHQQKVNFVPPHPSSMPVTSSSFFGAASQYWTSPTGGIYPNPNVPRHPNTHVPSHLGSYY
How it was run: (§1)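 Each value of binding signal is a hexamer's read frequency for a factor divided by the same hexamer's frequency in the tag-only sample. Barcoded, bead-captured GST fusions of human transcription factors made in yeast were pooled with that sample and incubated with 200 nmole of a random double-stranded 16-mer DNA library in Tris/NaCl/DTT/glycerol buffer at room temperature for 30 min. Washing, 0.1% formaldehyde crosslinking, proximity ligation, PCR and Illumina NextSeq500 sequencing followed.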

[2] = molecular target: T2, ELK1 (Homo sapiens, UniProt P19419 1-428); details: protein: recombinant; tags: N-terminal GST; dsDNA, one strand shown
T2 sequence: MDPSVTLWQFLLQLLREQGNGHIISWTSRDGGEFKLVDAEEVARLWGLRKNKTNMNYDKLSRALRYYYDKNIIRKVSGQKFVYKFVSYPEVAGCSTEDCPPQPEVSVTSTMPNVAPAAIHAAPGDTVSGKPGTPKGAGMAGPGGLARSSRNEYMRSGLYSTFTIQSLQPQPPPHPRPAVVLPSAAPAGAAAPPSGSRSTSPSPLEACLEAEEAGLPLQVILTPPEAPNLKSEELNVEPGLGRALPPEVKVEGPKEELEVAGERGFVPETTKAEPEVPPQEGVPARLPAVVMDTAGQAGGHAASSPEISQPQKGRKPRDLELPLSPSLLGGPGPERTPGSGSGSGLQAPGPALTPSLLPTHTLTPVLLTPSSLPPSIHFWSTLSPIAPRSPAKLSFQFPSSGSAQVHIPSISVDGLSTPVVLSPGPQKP
How it was run: as §1

[3] = molecular target: T3, GABPA (Homo sapiens, UniProt Q06546 1-454); details: protein: recombinant; tags: N-terminal GST; dsDNA, one strand shown
T3 sequence: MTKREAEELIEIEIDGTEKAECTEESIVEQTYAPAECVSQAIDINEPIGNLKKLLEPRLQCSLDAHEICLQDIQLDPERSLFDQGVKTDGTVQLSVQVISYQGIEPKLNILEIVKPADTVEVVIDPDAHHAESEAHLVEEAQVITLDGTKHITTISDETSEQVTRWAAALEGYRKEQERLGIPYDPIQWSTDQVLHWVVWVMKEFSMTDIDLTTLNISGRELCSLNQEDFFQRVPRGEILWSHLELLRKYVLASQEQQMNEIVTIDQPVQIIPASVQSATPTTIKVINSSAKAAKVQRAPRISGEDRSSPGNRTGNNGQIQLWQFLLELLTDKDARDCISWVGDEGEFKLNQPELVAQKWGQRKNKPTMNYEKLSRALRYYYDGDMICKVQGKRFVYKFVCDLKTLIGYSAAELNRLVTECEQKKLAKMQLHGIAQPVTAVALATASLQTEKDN
How it was run: as §1

[4] = molecular target: T4, ERG (Homo sapiens, UniProt P11308 1-479); details: protein: recombinant; tags: N-terminal GST; dsDNA, one strand shown
T4 sequence: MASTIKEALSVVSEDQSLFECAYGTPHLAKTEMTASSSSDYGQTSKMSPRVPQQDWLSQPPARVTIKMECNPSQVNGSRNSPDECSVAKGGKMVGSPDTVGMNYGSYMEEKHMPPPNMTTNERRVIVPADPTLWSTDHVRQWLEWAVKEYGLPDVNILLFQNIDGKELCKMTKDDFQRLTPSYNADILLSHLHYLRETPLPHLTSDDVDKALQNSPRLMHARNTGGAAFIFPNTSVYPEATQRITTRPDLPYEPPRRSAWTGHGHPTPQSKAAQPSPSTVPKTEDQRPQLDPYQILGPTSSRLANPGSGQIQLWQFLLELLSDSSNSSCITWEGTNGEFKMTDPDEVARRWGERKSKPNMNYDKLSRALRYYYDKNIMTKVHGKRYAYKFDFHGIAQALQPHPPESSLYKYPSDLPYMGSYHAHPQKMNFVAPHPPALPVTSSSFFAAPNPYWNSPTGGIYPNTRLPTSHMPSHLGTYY
How it was run: as §1

[5] = molecular target: ELF1 (Homo sapiens, UniProt P32519 1-619); details: protein: recombinant; tags: N-terminal GST; dsDNA, one strand shown
Sequence of ELF1 (P32519 whole entry): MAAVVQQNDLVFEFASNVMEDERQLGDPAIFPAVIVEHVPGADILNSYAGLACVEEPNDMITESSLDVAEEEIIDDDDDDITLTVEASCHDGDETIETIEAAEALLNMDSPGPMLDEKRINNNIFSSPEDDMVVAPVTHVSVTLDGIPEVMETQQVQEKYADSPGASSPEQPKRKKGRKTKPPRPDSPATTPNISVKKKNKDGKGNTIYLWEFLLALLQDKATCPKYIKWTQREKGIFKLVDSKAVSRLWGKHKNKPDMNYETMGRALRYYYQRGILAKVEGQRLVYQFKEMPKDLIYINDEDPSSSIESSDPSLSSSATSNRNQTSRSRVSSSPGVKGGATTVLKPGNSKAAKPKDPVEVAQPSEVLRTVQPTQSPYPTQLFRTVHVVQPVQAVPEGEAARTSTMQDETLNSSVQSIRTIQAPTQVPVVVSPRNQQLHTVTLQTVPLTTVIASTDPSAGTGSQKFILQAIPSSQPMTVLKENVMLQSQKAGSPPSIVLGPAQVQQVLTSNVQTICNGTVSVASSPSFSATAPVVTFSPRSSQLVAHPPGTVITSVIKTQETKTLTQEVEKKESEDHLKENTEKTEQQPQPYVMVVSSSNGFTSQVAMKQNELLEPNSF
How it was run: as §1

[6] = molecular target: T5, EHF (Homo sapiens, UniProt Q9NZC4 1-300); details: protein: recombinant; tags: N-terminal GST; dsDNA, one strand shown
T5 sequence: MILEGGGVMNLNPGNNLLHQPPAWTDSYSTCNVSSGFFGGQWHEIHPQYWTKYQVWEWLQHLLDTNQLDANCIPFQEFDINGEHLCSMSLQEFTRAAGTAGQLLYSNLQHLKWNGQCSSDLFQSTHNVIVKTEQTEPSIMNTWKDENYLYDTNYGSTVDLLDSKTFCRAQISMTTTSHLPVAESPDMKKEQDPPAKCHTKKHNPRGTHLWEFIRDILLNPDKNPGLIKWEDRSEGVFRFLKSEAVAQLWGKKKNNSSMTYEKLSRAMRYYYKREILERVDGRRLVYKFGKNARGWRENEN
How it was run: as §1

[7] = molecular target: SPI1 (Homo sapiens, UniProt P17947 1-270); details: protein: recombinant; tags: N-terminal GST; dsDNA, one strand shown
How it was run: as §1

[8] = molecular target: SPIB (Homo sapiens, UniProt Q01892 1-262); details: protein: recombinant; tags: N-terminal GST; dsDNA, one strand shown
Sequence of SPIB (Q01892 whole entry): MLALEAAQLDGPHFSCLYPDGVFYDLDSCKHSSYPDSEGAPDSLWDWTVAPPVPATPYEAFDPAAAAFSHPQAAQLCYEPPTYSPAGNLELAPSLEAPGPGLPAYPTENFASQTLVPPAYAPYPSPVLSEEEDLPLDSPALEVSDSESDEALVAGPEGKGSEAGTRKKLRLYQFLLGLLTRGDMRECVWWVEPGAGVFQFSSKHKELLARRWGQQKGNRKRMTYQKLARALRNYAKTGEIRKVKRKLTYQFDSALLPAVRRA
How it was run: as §1

[9] = molecular target: T6, ELK3 (Homo sapiens, UniProt P41970 1-407); details: protein: recombinant; tags: N-terminal GST; dsDNA, one strand shown
T6 sequence: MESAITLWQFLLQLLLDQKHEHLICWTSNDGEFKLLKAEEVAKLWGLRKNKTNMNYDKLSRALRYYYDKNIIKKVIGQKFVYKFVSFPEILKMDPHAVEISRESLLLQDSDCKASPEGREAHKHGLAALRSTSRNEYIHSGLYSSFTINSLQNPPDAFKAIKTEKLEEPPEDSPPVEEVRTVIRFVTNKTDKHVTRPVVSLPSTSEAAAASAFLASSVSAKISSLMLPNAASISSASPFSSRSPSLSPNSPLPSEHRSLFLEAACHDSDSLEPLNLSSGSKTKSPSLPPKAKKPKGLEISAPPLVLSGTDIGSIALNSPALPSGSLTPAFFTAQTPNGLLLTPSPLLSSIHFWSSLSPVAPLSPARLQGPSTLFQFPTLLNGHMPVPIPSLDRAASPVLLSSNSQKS
How it was run: as §1

[10] = molecular target: T7, FEV (Homo sapiens, UniProt Q99581 1-238); details: protein: recombinant; tags: N-terminal GST; dsDNA, one strand shown
T7 sequence: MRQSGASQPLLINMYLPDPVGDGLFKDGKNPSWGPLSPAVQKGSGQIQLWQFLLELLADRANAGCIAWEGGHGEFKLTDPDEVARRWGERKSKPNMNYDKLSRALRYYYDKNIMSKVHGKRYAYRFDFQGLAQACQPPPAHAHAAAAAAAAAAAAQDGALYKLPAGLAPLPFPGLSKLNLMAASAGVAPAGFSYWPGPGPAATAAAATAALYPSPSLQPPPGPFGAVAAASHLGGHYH
How it was run: as §1

[11] = molecular target: ETV5 (Homo sapiens, UniProt P41161 1-510); details: protein: recombinant; tags: N-terminal GST; dsDNA, one strand shown
Sequence of ETV5 (P41161 whole entry): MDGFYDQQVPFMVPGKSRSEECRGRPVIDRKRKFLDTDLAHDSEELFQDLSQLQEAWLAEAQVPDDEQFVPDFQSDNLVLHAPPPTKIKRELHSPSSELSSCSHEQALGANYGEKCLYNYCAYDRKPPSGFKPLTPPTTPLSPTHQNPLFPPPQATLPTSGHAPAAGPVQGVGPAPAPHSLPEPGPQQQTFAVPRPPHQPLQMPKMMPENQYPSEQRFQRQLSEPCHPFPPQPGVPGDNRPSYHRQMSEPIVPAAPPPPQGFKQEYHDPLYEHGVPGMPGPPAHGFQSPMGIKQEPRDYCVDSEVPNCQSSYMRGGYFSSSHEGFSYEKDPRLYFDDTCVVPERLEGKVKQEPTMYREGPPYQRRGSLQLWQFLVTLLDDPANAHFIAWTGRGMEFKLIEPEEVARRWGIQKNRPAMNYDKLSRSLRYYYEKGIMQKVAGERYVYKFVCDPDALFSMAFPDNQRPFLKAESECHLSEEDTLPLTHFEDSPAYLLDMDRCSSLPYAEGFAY
How it was run: as §1

[12] = molecular target: HSF1 (Homo sapiens, UniProt Q00613 1-529); details: protein: recombinant; tags: N-terminal GST; chain copies: 3; dsDNA, one strand shown
Sequence of HSF1 (Q00613 whole entry): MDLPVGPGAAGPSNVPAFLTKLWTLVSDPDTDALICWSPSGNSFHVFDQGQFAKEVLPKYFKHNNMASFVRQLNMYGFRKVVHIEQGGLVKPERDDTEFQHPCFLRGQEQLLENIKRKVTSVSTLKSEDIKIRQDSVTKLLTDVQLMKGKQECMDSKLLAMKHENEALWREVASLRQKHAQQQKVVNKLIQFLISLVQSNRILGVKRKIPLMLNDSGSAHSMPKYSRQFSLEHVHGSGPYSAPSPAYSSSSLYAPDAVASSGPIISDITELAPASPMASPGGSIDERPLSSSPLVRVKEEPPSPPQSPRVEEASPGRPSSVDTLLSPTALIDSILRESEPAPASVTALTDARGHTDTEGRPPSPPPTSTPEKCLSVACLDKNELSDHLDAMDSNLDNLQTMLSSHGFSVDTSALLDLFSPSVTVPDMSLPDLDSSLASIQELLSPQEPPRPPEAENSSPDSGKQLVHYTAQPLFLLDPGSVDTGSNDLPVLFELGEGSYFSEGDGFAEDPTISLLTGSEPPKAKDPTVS
How it was run: as §1

[13] = molecular target: T8, SPIC (Homo sapiens, UniProt Q8N5J4 1-248); details: protein: recombinant; tags: N-terminal GST; dsDNA, one strand shown
T8 sequence: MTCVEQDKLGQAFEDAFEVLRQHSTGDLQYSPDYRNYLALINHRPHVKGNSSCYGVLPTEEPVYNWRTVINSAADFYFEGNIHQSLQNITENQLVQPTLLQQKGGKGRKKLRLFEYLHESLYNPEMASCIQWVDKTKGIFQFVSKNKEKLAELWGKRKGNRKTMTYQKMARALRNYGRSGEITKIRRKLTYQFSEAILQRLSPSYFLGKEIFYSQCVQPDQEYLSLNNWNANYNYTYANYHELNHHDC
How it was run: as §1

[14] = molecular target: ELF4 (Homo sapiens, UniProt Q99607 1-663); details: protein: recombinant; tags: N-terminal GST; dsDNA, one strand shown
Sequence of ELF4 (Q99607 whole entry): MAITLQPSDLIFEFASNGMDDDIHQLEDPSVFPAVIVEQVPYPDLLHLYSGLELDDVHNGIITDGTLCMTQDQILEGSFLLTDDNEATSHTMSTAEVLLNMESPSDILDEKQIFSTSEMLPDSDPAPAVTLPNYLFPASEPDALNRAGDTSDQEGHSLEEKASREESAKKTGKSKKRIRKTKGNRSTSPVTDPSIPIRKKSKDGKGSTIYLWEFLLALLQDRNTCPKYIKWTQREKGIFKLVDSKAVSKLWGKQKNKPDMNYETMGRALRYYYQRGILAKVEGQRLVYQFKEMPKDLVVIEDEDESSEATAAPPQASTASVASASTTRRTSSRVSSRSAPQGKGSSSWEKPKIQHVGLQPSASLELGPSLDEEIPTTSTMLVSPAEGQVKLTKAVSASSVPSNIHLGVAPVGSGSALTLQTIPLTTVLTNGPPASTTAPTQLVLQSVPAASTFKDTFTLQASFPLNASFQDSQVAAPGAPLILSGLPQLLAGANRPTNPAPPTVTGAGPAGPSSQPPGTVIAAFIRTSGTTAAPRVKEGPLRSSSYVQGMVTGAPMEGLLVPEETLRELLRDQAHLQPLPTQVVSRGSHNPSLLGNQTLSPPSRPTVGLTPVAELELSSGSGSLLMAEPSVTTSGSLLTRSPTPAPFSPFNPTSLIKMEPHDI
How it was run: as §1

[15] = molecular target: T9, ELK4 (Homo sapiens, UniProt P28324-2 1-405); details: protein: recombinant; tags: N-terminal GST; dsDNA, one strand shown
T9 sequence: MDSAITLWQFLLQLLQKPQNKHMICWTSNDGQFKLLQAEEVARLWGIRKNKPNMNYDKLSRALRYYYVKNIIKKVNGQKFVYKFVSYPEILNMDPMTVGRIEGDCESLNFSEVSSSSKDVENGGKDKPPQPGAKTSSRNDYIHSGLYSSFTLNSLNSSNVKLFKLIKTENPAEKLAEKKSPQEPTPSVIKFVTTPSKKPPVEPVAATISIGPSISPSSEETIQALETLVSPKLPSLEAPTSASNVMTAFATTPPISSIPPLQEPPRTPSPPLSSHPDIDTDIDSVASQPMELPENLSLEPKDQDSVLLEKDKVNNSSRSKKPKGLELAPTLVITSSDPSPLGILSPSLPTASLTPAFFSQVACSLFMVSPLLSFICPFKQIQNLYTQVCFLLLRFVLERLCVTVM
How it was run: as §1

[16] = molecular target: T10, ETV2 (Homo sapiens, UniProt O00321 1-342); details: protein: recombinant; tags: N-terminal GST; dsDNA, one strand shown
T10 sequence: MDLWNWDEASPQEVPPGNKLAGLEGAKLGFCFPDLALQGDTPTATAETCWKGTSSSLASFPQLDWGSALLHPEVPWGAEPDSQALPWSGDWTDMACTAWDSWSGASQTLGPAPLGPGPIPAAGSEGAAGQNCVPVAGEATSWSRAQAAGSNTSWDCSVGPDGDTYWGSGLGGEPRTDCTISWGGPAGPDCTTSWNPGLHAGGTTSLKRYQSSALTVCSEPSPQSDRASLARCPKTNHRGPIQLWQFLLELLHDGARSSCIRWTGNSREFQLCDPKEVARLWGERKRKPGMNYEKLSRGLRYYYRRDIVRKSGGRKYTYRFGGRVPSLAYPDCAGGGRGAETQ
How it was run: as §1

[17] = molecular target: T11, ELF3 (Homo sapiens, UniProt P78545 1-371); details: protein: recombinant; tags: N-terminal GST; dsDNA, one strand shown
T11 sequence: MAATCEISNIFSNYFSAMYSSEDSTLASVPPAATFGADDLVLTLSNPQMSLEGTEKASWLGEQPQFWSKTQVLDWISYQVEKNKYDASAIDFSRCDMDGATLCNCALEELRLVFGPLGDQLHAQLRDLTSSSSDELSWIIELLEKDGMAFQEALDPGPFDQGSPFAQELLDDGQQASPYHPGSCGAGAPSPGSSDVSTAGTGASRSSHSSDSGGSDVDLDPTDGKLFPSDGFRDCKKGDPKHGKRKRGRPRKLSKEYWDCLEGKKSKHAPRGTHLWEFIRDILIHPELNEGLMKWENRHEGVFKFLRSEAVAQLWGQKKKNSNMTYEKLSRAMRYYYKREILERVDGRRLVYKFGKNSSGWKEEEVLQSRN
How it was run: as §1

[18] = molecular target: CRX (Homo sapiens, UniProt O43186 1-299); details: protein: recombinant; tags: N-terminal GST; dsDNA, one strand shown
Sequence of CRX (O43186 whole entry): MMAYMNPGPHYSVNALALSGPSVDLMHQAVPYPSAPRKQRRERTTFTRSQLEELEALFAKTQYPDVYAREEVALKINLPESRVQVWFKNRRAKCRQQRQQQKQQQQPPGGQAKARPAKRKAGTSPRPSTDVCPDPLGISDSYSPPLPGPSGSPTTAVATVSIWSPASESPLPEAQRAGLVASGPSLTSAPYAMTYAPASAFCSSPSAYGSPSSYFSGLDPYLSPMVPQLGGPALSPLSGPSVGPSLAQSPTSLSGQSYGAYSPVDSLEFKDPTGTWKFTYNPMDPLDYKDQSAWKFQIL
How it was run: as §1

[19] = molecular target: ETV1 (Homo sapiens, UniProt P50549 1-477); details: protein: recombinant; tags: N-terminal GST; dsDNA, one strand shown
Sequence of ETV1 (P50549 whole entry): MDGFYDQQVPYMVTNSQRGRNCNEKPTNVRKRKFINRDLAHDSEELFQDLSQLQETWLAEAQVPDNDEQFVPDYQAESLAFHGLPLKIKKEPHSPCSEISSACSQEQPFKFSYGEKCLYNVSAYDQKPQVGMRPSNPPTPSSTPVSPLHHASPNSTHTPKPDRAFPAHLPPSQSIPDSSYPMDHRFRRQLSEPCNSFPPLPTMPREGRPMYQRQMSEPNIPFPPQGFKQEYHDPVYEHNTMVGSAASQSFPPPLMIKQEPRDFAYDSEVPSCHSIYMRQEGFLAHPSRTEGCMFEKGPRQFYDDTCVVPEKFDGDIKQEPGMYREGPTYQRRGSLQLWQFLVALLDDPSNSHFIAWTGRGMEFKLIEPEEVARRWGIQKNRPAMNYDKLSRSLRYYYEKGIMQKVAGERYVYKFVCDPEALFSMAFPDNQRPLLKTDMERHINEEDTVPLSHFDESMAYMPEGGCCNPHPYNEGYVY
How it was run: as §1

GCTTGC
binding signal [1]: 1.41 fold enrichment (6-mer frequency, TF over GST control)
binding signal [2]: 1.28 fold enrichment (6-mer frequency, TF over GST control)
binding signal [3]: 1.21 fold enrichment (6-mer frequency, TF over GST control)
binding signal [4]: 1.14 fold enrichment (6-mer frequency, TF over GST control)
binding signal [5]: 1.25 fold enrichment (6-mer frequency, TF over GST control)
binding signal [6]: 1.28 fold enrichment (6-mer frequency, TF over GST control)
binding signal [7]: 1.18 fold enrichment (6-mer frequency, TF over GST control)
binding signal [8]: 1.24 fold enrichment (6-mer frequency, TF over GST control)
binding signal [9]: 1.3 fold enrichment (6-mer frequency, TF over GST control)
binding signal [10]: 1.2 fold enrichment (6-mer frequency, TF over GST control)
binding signal [11]: 1.22 fold enrichment (6-mer frequency, TF over GST control)
binding signal [12]: 1.1 fold enrichment (6-mer frequency, TF over GST control)
binding signal [13]: 1.44 fold enrichment (6-mer frequency, TF over GST control)
binding signal [14]: 1.09 fold enrichment (6-mer frequency, TF over GST control)
binding signal [15]: 1.34 fold enrichment (6-mer frequency, TF over GST control)
binding signal [16]: 1.31 fold enrichment (6-mer frequency, TF over GST control)
binding signal [17]: 1.03 fold enrichment (6-mer frequency, TF over GST control)
binding signal [18]: 1.14 fold enrichment (6-mer frequency, TF over GST control)
binding signal [19]: 1.25 fold enrichment (6-mer frequency, TF over GST control)
